Results on 40 compounds are retold here after PubChem BioAssay.

Values without a mark were called inactive. Calls of active or inactive are those of the source.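 Rule for the calls, unless noted: active = compound that reduces growth-factor-driven endothelial tube area in a mixed cell culture, no cutoff stated; inactive = the rest.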

The nature of the first test: inhibition of endothelial tube formation, primary screen, imaging, VEGF stimulated, CD31 staining, tube area, NPC library (AID 1117340). To be noted: VEGF-stimulated ADSC/ECFC co-culture, at 10 µM, stronger effect = higher value.
With `COc1cc(N)c(Cl)cc1C(=O)NC1CCN(CCCOc2ccc(F)cc2)CC1OC` (stereo not given), the tube area decrease is -0.4%.
Same read-out and setting: the figure for `O=C(OOC(=O)c1ccccc1)c1ccccc1` is -15.4%; for `C[C@@]12C(=O)OC(=O)[C@]1(C)C1CCC2O1` it is 111% (active).
The same measure, in the same setting: the figure for `CCOCC(O)COc1ccc(NC(=O)CC[S+](C)C)cc1` (stereo not given) is -11.2%; for `C[N+](C)(C)CCCCCCCCCC[N+](C)(C)C` it is -2.9%.
On to `CC[C@@H](CO)NCCN[C@@H](CC)CO`, for which the tube area decrease is 14.4%.
As to `Cc1ncc(CSSCc2cnc(C)c(O)c2CO)c(CO)c1O`, the tube area decrease is -25.7%.
On the same count and under the same terms, the figure for `O=C(O)CN(CC(=O)O)Cc1cc2c(-c3ccccc3C(=O)O)c3cc(CN(CC(=O)O)CC(=O)O)c(=O)cc-3oc2cc1O` is 19.9%; for `CC1=C(C/C=C(\C)CCC[C@H](C)CCC[C@H](C)CCCC(C)C)C(=O)c2ccccc2C1=O` it is 23.9%.
With `OCCc1ccccc1`, the tube area decrease is -4.7%.
The same measure, in the same setting: then `O=C1c2ccccc2C(=O)C1c1ccc(Br)cc1`, with 31.1%; and `CCOC(=O)c1ccc(O)cc1`, with -5%; and `O=C(CCCl)NCc1ccccc1`, with -9.5%.
Take `CC1(C)[C@@H]2CC[C@@]1(C)C(=O)C2`: the tube area decrease was -4.3%.
Same read-out and setting: then `Cc1cc(C(C#N)c2ccc(Cl)cc2)c(Cl)cc1NC(=O)c1cc(I)cc(I)c1O` (stereo not given), with 111% (active); and `CC(C)CCCC(C)N` (stereo not given), with -9.7%.
`NCCNCCNCCN`: the tube area decrease was -7.4%.
Same read-out and setting: then `Nc1ncn([C@H]2C[C@H](O)[C@@H](CO)O2)c(=O)n1`, with 58.1% (active); and `CC(O)Cn1cnc2c1c(=O)n(C)c(=O)n2C` (stereo not given), with 7.5%.
Same read-out and setting: then `CC(=O)NCc1c(I)c(NC(C)=O)c(I)c(C(=O)O)c1I`, with -6.1%; and `O=S(=O)(O)CCCS(=O)(=O)O`, with -1.1%; and `CNCc1ccccc1`, with -5.5%.
Same read-out and setting: the figure for `CCN(CC)CCOc1ccc2c(c1)C(=O)c1cc(OCCN(CC)CC)ccc1-2` is 13%; for `CN(C)CCCOc1nn(Cc2ccccc2)c2ccccc12` it is 12.8%.
For the compound `CCCCCCCCCCOc1cc2c(=O)c(C(=O)OCC)c[nH]c2cc1OCC`, the tube area decrease is -2%.
Take `NC(=O)c1cc[n+](CC2=C(C(=O)[O-])N3C(=O)[C@@H](NC(=O)Cc4cccs4)[C@H]3SC2)cc1`: the tube area decrease is -7.6%.
On the same count and under the same terms, the figure for `Cc1c(F)c(N2CCNC(C)C2)cc2c1c(=O)c(C(=O)O)cn2C1CC1` (stereo not given) is -1%; for `Cc1cc2nc3ccc(=[N+](C)C)cc-3sc2cc1N` it is 108% (active); for `NC(=O)C1(N2CCCCC2)CCN(CCCC(=O)c2ccc(F)cc2)CC1` it is 11.1%.
Still for that read-out and setting: then `CC(=O)NC(Cc1ccccc1)C(=O)O` (stereo not given), with -0.2%; and `O=C(Nc1ccc(C(=O)O)c(O)c1)c1ccccc1`, with 7.2%; and `CC(C)=CCC/C(C)=C/CO`, with 12.4%.
As to `CC1=C(/C=C/C(C)=C/C=C/C(C)=C/C(=O)Nc2ccc(O)cc2)C(C)(C)CCC1`, the tube area decrease was 110% (active).
Still for that read-out and setting: the figure for `O=C1OC2(c3ccc(O)cc3Oc3cc(O)ccc32)c2ccccc21` is 15.8%; for `COc1cc(C(=O)NCCCCCC(=O)O)cc(OC)c1OC` it is 12.7%.
The same measure, in the same setting: the figure for `OC1C(O)C(O)C(O)C(O)C1O` (stereo not given) is 3%.
The same measure, in the same setting: the figure for `Nc1nc(Cl)nc2c1ncn2[C@@H]1O[C@H](CO)[C@@H](O)[C@@H]1F` is 104% (active); for `CC(O)(P(=O)(O)O)P(=O)(O)O` it is 8.2%.
Regarding `CC(=O)OCC(=O)[C@@]1(O)CCC2C3CCC4=CC(=O)CC[C@]4(C)C3[C@@H](O)C[C@@]21C` (stereo not given in full), the tube area decrease is 1.6%.
Same read-out and setting: the figure for `NC(=O)CCCCC1CCSS1` (stereo not given) is 18%.

The next test can be described thus: glucagon-like peptide 1 release enhancers, primary assay, NCI-H716 cell line, NPC library (AID 1117341;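 active = compound raises GLP1 secretion from the human gut endocrine cells, with no numeric limit stated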; note: reference of the scale not given here). The following applies: NCI-H716 cells, at 10 µM, stronger effect = higher value.
In the case of `COc1cc(N)c(Cl)cc1C(=O)NC1CCN(CCCOc2ccc(F)cc2)CC1OC` (stereo not given), the GLP1 secretion stimulation was 13.3%.
On the same count and under the same terms, the figure for `O=C(OOC(=O)c1ccccc1)c1ccccc1` is -3.2%; for `C[C@@]12C(=O)OC(=O)[C@]1(C)C1CCC2O1` it is 20.1% (active).
Take `CCOCC(O)COc1ccc(NC(=O)CC[S+](C)C)cc1` (stereo not given): the GLP1 secretion stimulation was -0.3%.
The same measure, in the same setting: the figure for `C[N+](C)(C)CCCCCCCCCC[N+](C)(C)C` is 0.7%; for `CC[C@@H](CO)NCCN[C@@H](CC)CO` it is -1.2%; for `Cc1ncc(CSSCc2cnc(C)c(O)c2CO)c(CO)c1O` it is 6.7%.
Same read-out and setting: then `O=C(O)CN(CC(=O)O)Cc1cc2c(-c3ccccc3C(=O)O)c3cc(CN(CC(=O)O)CC(=O)O)c(=O)cc-3oc2cc1O`, with 0.8%.
Same read-out and setting: the figure for `CC1=C(C/C=C(\C)CCC[C@H](C)CCC[C@H](C)CCCC(C)C)C(=O)c2ccccc2C1=O` is 2.3%; for `OCCc1ccccc1` it is -0.7%.
As for `O=C1c2ccccc2C(=O)C1c1ccc(Br)cc1`, the GLP1 secretion stimulation is -0.4%.
The same measure, in the same setting: then `CCOC(=O)c1ccc(O)cc1`, with 2.1%.
The same measure, in the same setting: the figure for `O=C(CCCl)NCc1ccccc1` is -0.7%.
On the same count and under the same terms, then `CC1(C)[C@@H]2CC[C@@]1(C)C(=O)C2`, with -0.1%; and `Cc1cc(C(C#N)c2ccc(Cl)cc2)c(Cl)cc1NC(=O)c1cc(I)cc(I)c1O` (stereo not given), with 14.4%; and `CC(C)CCCC(C)N` (stereo not given), with 0%.
Consider `NCCNCCNCCN`, for which the GLP1 secretion stimulation is -0.1%.
On to `Nc1ncn([C@H]2C[C@H](O)[C@@H](CO)O2)c(=O)n1`, for which the GLP1 secretion stimulation was 1.6%.
Same read-out and setting: then `CC(O)Cn1cnc2c1c(=O)n(C)c(=O)n2C` (stereo not given), with 1.8%; and `CC(=O)NCc1c(I)c(NC(C)=O)c(I)c(C(=O)O)c1I`, with 0%; and `O=S(=O)(O)CCCS(=O)(=O)O`, with -2.7%.
For `CNCc1ccccc1`, the GLP1 secretion stimulation is -3.4%.
The same measure, in the same setting: the figure for `CCN(CC)CCOc1ccc2c(c1)C(=O)c1cc(OCCN(CC)CC)ccc1-2` is 3.6%; for `CN(C)CCCOc1nn(Cc2ccccc2)c2ccccc12` it is 6%.
The same measure, in the same setting: the figure for `CCCCCCCCCCOc1cc2c(=O)c(C(=O)OCC)c[nH]c2cc1OCC` is 1.3%; for `NC(=O)c1cc[n+](CC2=C(C(=O)[O-])N3C(=O)[C@@H](NC(=O)Cc4cccs4)[C@H]3SC2)cc1` it is 0.9%; for `Cc1c(F)c(N2CCNC(C)C2)cc2c1c(=O)c(C(=O)O)cn2C1CC1` (stereo not given) it is -0.4%.
`Cc1cc2nc3ccc(=[N+](C)C)cc-3sc2cc1N`: the GLP1 secretion stimulation was -3.7%.
On the same count and under the same terms, then `NC(=O)C1(N2CCCCC2)CCN(CCCC(=O)c2ccc(F)cc2)CC1`, with 2.8%; and `CC(=O)NC(Cc1ccccc1)C(=O)O` (stereo not given), with 2.6%; and `O=C(Nc1ccc(C(=O)O)c(O)c1)c1ccccc1`, with -0.4%.
On the same count and under the same terms, then `CC(C)=CCC/C(C)=C/CO`, with -1.8%; and `CC1=C(/C=C/C(C)=C/C=C/C(C)=C/C(=O)Nc2ccc(O)cc2)C(C)(C)CCC1`, with 2.4%.
Still for that read-out and setting: the figure for `O=C1OC2(c3ccc(O)cc3Oc3cc(O)ccc32)c2ccccc21` is -2.3%.
Consider `COc1cc(C(=O)NCCCCCC(=O)O)cc(OC)c1OC`, for which the GLP1 secretion stimulation is -0.6%.
Same read-out and setting: then `OC1C(O)C(O)C(O)C(O)C1O` (stereo not given), with -2.7%; and `Nc1nc(Cl)nc2c1ncn2[C@@H]1O[C@H](CO)[C@@H](O)[C@@H]1F`, with 0.3%.
Same read-out and setting: then `CC(O)(P(=O)(O)O)P(=O)(O)O`, with 1.6%.
Regarding `CC(=O)OCC(=O)[C@@]1(O)CCC2C3CCC4=CC(=O)CC[C@]4(C)C3[C@@H](O)C[C@@]21C` (stereo not given in full), the GLP1 secretion stimulation is -3.9%.
Still for that read-out and setting: the figure for `NC(=O)CCCCC1CCSS1` (stereo not given) is -0.8%.
